# Test results as given in PubChem BioAssay (NCATS).
# Records with an inconclusive call do not appear. A call without a number means that no potency is given here. The source made the active and inactive calls. Unless noted, the call rests on the fitted dose curve; in most records, active means well fitted curve in the direction sought with a large enough effect; inconclusive means small, poorly fitted or top-dose-only effect, or another doubt; inactive means no such curve, though single readings can be large; an effect the other way counts as inactive or inconclusive.
# Legend:
# [1] = target: Chromobox protein homolog 1 (Homo sapiens) (UniProt P83916); assay: qHTS Validation Assay for Inhibitors of HP1-beta Chromodomain Interactions with Methylated Histone Tails (AID 488953);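 further: loss of AlphaScreen luminescence from HP1-beta binding biotinylated H3K9me3 peptide; series mostly up to about 110 µM; nearly all actives have a fitted effect of over 50% in size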
# Sequence of Chromobox protein homolog 1 (Homo sapiens) (P83916 whole entry, looked up): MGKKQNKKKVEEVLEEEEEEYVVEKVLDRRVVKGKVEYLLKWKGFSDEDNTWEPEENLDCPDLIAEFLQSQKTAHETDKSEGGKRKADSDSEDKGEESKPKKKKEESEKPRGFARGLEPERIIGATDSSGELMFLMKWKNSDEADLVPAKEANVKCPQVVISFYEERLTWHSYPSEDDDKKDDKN
# Procedure, shortened: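 HP1-beta (50 nM) preformed 30 min with biotinylated H3(1-18)K9me3 peptide (50 nM) in PBS pH 7.4, 0.01% Tween-20. Compounds added for 30 min at room temperature. Complex disruption read by AlphaScreen with streptavidin donor/nickel chelate acceptor beads (10 ug/mL each).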
# [2] = target: Methanococcus maripaludis chaperonin (MmCpn) (UniProt Q6LX38); assay: High-Throughput Screening for Modulators of Cytosolic Chaperonin Activity: MmCpn Primary Screen (AID 488978);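 further: 50 nM MmCpn enzyme hydrolysing 30 µM ATP at 37 °C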
# Sequence of Methanococcus maripaludis chaperonin (MmCpn) (Q6LX38 1-543): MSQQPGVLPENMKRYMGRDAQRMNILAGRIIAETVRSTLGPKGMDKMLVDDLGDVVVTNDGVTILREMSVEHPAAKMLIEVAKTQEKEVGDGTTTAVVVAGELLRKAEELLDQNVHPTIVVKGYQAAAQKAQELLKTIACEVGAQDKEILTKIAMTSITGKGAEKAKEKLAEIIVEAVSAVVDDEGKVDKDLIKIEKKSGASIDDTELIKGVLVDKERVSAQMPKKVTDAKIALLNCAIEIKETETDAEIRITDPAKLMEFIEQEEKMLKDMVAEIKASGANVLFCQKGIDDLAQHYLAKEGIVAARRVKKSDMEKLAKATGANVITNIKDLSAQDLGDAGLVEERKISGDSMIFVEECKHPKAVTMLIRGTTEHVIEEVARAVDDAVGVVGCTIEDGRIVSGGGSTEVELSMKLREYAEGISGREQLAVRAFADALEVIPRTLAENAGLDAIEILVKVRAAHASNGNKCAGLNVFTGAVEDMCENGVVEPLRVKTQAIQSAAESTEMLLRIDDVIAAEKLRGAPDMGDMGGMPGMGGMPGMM
# Procedure, shortened: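 Steps: chaperonin 50 nM final; add compound, 5 min RT; start with ATP, 30 uM final; hold 10 min at 37C; add ADP Transcreener HTRF reagent, 5 min; read ex 320, em 590 and 665 nm.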
# [3] = target: D(1A) dopamine receptor (Homo sapiens) (UniProt P21728); assay: HTS Assay for Allosteric Agonists of the Human D1 Dopamine Receptor: Primary Screen for Agonists (AID 488981)
# Sequence of D(1A) dopamine receptor (Homo sapiens) (P21728 whole entry, looked up): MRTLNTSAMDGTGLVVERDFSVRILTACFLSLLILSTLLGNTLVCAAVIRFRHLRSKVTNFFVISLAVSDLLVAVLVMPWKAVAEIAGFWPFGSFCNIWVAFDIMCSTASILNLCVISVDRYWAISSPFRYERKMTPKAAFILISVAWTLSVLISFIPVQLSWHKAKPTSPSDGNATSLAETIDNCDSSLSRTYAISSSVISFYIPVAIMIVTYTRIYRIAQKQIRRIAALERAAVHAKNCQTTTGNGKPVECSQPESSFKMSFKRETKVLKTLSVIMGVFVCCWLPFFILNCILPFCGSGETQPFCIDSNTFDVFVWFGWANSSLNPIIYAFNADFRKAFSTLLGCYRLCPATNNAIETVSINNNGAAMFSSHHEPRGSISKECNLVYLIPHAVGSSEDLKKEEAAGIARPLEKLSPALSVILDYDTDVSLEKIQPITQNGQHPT
# Procedure, shortened: (§1)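 Tetracycline-induced HEK293 T-REx cells force-coupled to calcium signalling were incubated overnight at 30 C and dye-loaded at room temperature. Calcium flux over 180 s after compound addition flagged agonists; a further 180 s read after EC20 dopamine flagged potentiators.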
# [4] = target: D(1A) dopamine receptor (Homo sapiens) (UniProt P21728); assay: HTS Assay for Allosteric Agonists of the Human D1 Dopamine Receptor: Primary Screen for Potentiators (AID 488982)
# Procedure, shortened: as §1
# [5] = target: D(1A) dopamine receptor (Homo sapiens) (UniProt P21728); assay: HTS Assay for Allosteric Agonists of the Human D1 Dopamine Receptor: Primary Screen for Antagonists (AID 488983);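 further: calcium flux response to an EC80 dopamine challenge measured with no-wash dye; nearly all actives have a fitted effect of over 65% in size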
# Procedure, shortened: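 Tetracycline-induced HEK293 T-REx D1 line, force-coupled to calcium flux, read with no-wash calcium dye. Compound added after 10 s baseline, read 180 s for agonism, then EC80 dopamine added and read a further 180 s.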
# [6] = Validation screen for small molecules that induce genotoxicity in human embryonic kidney (HEK293T) cells expressing luciferase-tagged ELG1 (AID 493106)
# Procedure, shortened: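 HEK293T cells expressing luciferase-tagged ELG1, 2,000 cells/well, exposed to compound 16 hr at 37 °C, 5% CO2. Luciferase read after ONE-Glo, 30 min at room temperature; increased signal indicates genetic stress.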
# [7] = target: ATPase family AAA domain-containing protein 5 (Homo sapiens) (UniProt Q96QE3); assay: Validation screen for small molecules that inhibit ELG1-dependent DNA repair in human embryonic kidney (HEK293T) cells expressing luciferase-tagged ELG1 (AID 493107);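 further: cells co-treated with the DNA-damaging agent 5-fluorouridine alongside compound; series mostly up to about 46 µM; inhibitors lower the ELG1-luciferase luminescence signal; nearly all actives have a fitted effect of over 70% in size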
# Sequence of ATPase family AAA domain-containing protein 5 (Homo sapiens) (Q96QE3 whole entry, looked up, the tested form may be a part): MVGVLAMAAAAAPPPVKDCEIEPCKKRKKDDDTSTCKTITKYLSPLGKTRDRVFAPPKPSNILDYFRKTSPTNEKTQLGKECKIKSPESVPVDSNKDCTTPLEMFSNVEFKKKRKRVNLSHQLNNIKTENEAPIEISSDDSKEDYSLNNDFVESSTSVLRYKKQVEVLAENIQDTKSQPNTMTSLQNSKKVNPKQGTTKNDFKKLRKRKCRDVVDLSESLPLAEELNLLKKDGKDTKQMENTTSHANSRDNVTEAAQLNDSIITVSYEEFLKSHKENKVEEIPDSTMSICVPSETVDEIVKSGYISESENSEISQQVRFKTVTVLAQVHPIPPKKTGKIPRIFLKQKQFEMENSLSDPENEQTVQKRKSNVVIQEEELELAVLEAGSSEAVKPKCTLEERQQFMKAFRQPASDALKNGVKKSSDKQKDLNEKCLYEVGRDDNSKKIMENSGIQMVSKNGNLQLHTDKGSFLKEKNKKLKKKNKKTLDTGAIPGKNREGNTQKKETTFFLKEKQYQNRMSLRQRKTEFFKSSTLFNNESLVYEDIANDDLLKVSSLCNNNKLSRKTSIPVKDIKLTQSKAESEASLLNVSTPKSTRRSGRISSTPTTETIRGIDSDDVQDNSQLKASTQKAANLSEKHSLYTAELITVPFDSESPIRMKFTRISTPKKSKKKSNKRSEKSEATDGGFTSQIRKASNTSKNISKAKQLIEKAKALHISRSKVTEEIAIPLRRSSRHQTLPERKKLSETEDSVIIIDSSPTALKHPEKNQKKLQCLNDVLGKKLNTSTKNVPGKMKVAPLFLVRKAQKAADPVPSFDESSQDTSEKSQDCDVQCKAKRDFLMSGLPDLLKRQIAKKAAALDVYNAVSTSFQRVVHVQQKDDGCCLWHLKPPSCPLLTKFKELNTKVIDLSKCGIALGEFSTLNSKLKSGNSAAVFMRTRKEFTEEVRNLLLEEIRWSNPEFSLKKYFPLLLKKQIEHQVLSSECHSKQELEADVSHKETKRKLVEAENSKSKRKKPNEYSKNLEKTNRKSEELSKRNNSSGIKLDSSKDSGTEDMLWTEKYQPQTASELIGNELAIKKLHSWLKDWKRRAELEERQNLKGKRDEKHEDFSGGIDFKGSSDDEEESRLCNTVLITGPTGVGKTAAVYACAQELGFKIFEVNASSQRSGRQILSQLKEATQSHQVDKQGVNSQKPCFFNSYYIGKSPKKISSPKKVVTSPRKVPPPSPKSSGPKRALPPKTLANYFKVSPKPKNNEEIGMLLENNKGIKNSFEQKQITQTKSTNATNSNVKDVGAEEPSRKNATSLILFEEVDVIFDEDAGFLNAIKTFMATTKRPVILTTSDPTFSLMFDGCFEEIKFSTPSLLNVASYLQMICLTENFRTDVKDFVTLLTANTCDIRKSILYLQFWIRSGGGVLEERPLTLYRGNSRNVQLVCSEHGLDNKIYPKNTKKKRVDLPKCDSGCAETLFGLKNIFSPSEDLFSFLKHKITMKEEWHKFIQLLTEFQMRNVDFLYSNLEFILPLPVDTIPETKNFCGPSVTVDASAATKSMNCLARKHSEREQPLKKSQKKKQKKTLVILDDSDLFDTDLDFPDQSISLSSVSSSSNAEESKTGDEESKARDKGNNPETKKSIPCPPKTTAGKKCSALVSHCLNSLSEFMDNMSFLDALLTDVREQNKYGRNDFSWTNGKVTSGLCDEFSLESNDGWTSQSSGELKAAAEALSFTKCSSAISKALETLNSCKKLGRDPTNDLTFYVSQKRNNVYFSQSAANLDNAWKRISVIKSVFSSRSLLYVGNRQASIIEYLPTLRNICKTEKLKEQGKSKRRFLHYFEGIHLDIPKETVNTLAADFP
# Procedure, shortened: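 HEK293T cells expressing luciferase-tagged ELG1, 2,000 per well, treated with 5-fluorouridine plus compound for 16 h at 37 C. ONE-Glo luminescence after 30 min at room temperature reports ELG1 reporter level.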
# [8] = Nrf2 qHTS screen for inhibitors: Validation (AID 493153; active means well fitted inhibition curve with a large enough effect in the main read-out, with a control signal flat, not every such curve was filed as active); conditions: viability change: measured here: cytotoxicity max response
# Procedure, shortened: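 A549 cells carrying ARE-firefly luciferase reporter, 5000 cells/well in 5% FBS OPTI-MEM, treated with compound over a concentration series for 18-24 h at 37 C. Luciferase luminescence gave Nrf2 activity; CellTiter-Fluor fluorescence gave viability.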
# [9] = qHTS for Inhibitors of Cell Surface uPA Generation: Validation Assay (AID 493164)
# Procedure, shortened: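 RAW 264.7 cells (4000/well) were plated overnight, then exposed for 18 h at 37 C, 5% CO2 to compounds in a 7-point 1:5 titration (2.45 nM–38.3 uM final). Intracellular ATP was read by ATP-Lite luminescence.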
# [10] = target: Galactokinase (Homo sapiens) (UniProt P51570); assay: qHTS Validation Assay for Inhibitors of Human Galactokinase (GALK) (AID 493189)
# Procedure, shortened: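 5 nM GALK / 100 uM galactose / 35 uM ATP, 20 mM HEPES pH8.0, 5 mM MgCl2, 60 mM NaCl, 1 mM DTT, 0.01% BSA (final). RT 1 h; Kinase-Glo Plus luminescence.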
# [11] = Validation screen for small molecules that induce DNA re-replication in SW480 colon adenocarcinoma cells (AID 504364)
# Procedure, shortened: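 SW480 cells (250/well) exposed 48 h at 37 C, 5% CO2, then Hoechst-stained 40 min. Nuclear DNA content imaged by fluorescence scanning (405 nm excitation, 500-530 nm emission); re-replication scored as increased nuclei with elevated intensity.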
# [12] = target: Peptidyl-prolyl cis-trans isomerase NIMA-interacting 1 (Homo sapiens) (UniProt Q13526); assay: qHTS Validation Assay to Find Inhibitors of Pin1 (AID 504536; active means well fitted inhibition curve with a large enough effect in the polarisation, with a control signal flat, not every such curve was filed as active; the % refers to the polarisation)
# Sequence of Peptidyl-prolyl cis-trans isomerase NIMA-interacting 1 (Homo sapiens) (Q13526 whole entry, looked up): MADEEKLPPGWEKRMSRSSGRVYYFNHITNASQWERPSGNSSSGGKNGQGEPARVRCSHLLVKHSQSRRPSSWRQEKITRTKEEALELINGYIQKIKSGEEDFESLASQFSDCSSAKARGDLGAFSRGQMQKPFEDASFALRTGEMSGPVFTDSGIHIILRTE
# Procedure, shortened: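 Fluorescence polarization competition: compounds (titration) displace HiFluor-488-labeled Pin1-1b peptide from Pin1 (0.3 uM final) in pH 7.5 HEPES buffer with DTT, 10 min at room temperature; %Activity normalized to no-enzyme wells, curves fitted.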
# [13] = target: Phosphoglycerate kinase, glycosomal (Trypanosoma brucei brucei) (UniProt P07378); assay: qHTS Validation Assay to Find Inhibitors of Phosphoglycerate Kinase (AID 504547)
# Sequence of Phosphoglycerate kinase, glycosomal (Trypanosoma brucei brucei) (P07378 whole entry, looked up): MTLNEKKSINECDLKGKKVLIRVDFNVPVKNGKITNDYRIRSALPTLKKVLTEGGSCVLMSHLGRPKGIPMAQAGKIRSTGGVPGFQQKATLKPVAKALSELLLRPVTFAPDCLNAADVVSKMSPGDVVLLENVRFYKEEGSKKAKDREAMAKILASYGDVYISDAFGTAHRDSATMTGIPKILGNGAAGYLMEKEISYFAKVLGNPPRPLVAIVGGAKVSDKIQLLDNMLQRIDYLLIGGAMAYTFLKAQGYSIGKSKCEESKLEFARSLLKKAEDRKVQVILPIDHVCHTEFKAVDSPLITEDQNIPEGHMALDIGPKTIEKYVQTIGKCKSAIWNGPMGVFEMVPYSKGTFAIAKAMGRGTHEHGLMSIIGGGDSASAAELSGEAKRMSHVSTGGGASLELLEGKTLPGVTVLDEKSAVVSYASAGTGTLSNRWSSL
# Procedure, shortened: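 Substrate/PGK mix plus compound; reaction started with GAPDH (100nM final) to form 1,3-BPG; 60 min RT; Kinase-Glo Plus 10 min; luminescence. TEA 100mM pH 7.6, MgCl2 5mM, Tween-20 0.01%.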
# [14] = target: phosphoglycerate mutase (Leishmania major) (UniProt Q4Q090); assay: qHTS Validation Assay to Find Inhibitors of Phosphoglycerate Mutase (AID 504548);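 further: end-point luminescence from Kinase-GloPlus after the PGAM reaction; series mostly up to about 58 µM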
# Sequence of phosphoglycerate mutase (Leishmania major) (Q4Q090 1-553): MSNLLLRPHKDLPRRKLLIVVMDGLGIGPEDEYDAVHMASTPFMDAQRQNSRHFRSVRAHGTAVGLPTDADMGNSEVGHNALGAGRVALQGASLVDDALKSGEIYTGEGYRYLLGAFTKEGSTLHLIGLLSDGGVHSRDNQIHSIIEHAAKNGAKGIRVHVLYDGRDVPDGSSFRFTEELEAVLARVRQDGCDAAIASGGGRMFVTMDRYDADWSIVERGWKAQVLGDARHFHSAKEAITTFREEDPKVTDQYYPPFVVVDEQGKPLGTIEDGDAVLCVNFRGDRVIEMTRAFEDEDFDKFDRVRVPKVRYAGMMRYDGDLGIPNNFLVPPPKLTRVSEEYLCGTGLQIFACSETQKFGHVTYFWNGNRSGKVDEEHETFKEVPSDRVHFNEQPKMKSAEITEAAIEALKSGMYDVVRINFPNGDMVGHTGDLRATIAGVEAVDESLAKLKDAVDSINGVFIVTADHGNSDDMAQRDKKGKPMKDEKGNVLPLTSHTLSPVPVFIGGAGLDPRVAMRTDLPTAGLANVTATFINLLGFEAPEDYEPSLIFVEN
# Procedure, shortened: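 Inhibition of L. major PGAM was assessed by Kinase-GloPlus luminescence following a 45-minute room-temperature reaction with enzyme at 1.25nM final.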
# [15] = Inducers of the Endoplasmic Reticulum Stress Response (ERSR) in human glioma: Validation (AID 504836)
# Procedure, shortened: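 Stably transfected U87-MG human glioma cells carrying a GRP78-based luminescent sensor were seeded at 1000 cells/well, pin-dosed with compounds and incubated 16 h. Luciferase reagent was then added, and end-point luminescence was read after 10 min at room temperature.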
# [16] = target: Ubiquitin carboxyl-terminal hydrolase 1 (Homo sapiens) (UniProt O94782); assay: Inhibitors of USP1/UAF1: Pilot qHTS (AID 504865);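 further: rhodamine fluorescence freed from ubiquitin-rhodamine substrate followed over time; top concentration of the series differs between compounds; nearly all actives have a fitted effect of over 35% in size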
# Sequence of Ubiquitin carboxyl-terminal hydrolase 1 (Homo sapiens) (O94782 whole entry, looked up): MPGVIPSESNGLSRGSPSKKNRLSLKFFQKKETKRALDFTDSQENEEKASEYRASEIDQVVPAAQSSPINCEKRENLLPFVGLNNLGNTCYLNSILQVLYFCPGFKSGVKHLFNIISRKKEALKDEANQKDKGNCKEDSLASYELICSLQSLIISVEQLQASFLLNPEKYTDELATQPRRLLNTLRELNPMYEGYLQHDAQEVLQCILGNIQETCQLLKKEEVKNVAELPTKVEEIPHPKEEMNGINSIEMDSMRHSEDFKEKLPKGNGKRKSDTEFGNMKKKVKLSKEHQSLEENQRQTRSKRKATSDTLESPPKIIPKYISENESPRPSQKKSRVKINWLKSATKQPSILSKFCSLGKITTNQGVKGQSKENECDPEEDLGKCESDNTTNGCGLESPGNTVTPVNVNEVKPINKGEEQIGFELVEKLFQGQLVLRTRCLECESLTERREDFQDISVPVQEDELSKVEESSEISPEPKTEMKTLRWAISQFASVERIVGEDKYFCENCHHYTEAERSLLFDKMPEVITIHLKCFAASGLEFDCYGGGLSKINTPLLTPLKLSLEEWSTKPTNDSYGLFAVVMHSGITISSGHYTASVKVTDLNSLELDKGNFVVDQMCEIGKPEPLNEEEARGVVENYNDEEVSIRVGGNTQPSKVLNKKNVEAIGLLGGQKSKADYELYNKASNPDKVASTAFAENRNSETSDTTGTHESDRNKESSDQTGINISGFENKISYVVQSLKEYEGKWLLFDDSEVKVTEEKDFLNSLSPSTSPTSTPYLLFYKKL
# Procedure, shortened: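 In 50mM HEPES pH 7.8 containing 0.5mM EDTA, 1mM TCEP, 0.1 mg/ml BSA and 0.01% Tween-20, 1nM USP1/UAF1 is exposed to compound for 15 min, then Ub-Rho (150nM final) is added and fluorescence is read over time.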
# [17] = qHTS for Inhibitors of ATXN expression: Validation of Cytotoxic Assay (AID 588349)
# Procedure, shortened: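 HEK293 cells treated with titrated compound for 72 hr at 37 degrees C; viability read as intracellular ATP by CellTiter Glo luminescence.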
# [18] = qHTS for Inhibitors of ATXN expression: Validation (AID 588378); further: series mostly up to about 57 µM; nearly all actives have a fitted effect of over 75% in size
# Procedure, shortened: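 Compounds were pinned onto attached HEK293 cells carrying an ATXN2-firefly luciferase construct and incubated 24 hrs at 37 degrees C. Each well then received a fluorescent viability reagent followed by luciferase substrate for end-point luminescence.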
# [19] = target: Voltage-gated inwardly rectifying potassium channel KCNH2 (Homo sapiens) (UniProt Q12809); assay: qHTS Assay for Small Molecule Inhibitors of the Human hERG Channel Activity (AID 588834);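 further: top concentration of the series differs between compounds; lower thallium flux fluorescence means stronger hERG block; nearly all actives have a fitted effect of over 50% in size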
# Procedure, shortened: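 hERG-BacMam U2OS, 2000 cells/well; 0.7X FluxOR loading 1 hr RT dark; cpd ~10 min 37 °C; stim buffer; FDSS fluorescence 2 min @ 1 s; AC50 Hill fit.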
# [20] = target: Luciferin 4-monooxygenase (Photinus pyralis) (UniProt P08659); assay: Biochemical firefly luciferase enzyme assay for NPC (AID 624030);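 further: purified P. pyralis luciferase at 10 nM with luciferin and ATP substrate; series mostly up to about 59 µM; nearly all actives have a fitted effect of over 70% in size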
# Procedure, shortened: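 Counter-screen for direct inhibition of the luciferase enzyme by approved-drug library compounds, run at 10 nM enzyme in 50 mM Tris acetate (final). Luminescence was read within 5 min of enzyme-buffer addition and normalized to PTC124 versus DMSO (0%).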
# [21] = target: Glucagon-like peptide 1 receptor (Homo sapiens) (UniProt P43220); assay: qHTS of GLP-1 Receptor Agonists: LOPAC Validation (AID 624148);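 further: higher luminescence signal means agonism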
# Procedure, shortened: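 HEK293 cells stably co-expressing a cAMP-responsive luciferase reporter and a hypersensitive GLP-1R were plated 12 h at 37 °C and exposed to compounds for 4-6 hr at 37 °C, 5% CO2. Luminescence was read 12 min after adding detection reagent.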
# [22] = qHTS of Nrf2 Activators: LOPAC Validation (AID 624149)
# Procedure, shortened: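 AREc32_Fluc cells, 1000/well in OPTI-MEM with 5% FBS, grown overnight, then exposed to compounds for 24 hr at 37 deg C, 5% CO2. ARE-driven firefly luciferase read by Steady-Glo luminescence after 30 min at RT.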
# [23] = HTS Assay for Allosteric Antagonists of the Human D2 Dopamine Receptor: Hit Validation in HTRF (AID 624455);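 further: stable D1 dopamine receptor cell line scored for blocking the D1 response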
# Procedure, shortened: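 Hit validation in cells stably expressing the D1 dopamine receptor, run in HTRF format. Compounds were tested for their ability to inhibit the D1-mediated response.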
# [24] = Cytotoxicity counterscreen for NFkB agonists and antagonists (AID 624476);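 further: cells exposed to compound for 48 hours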
# [25] = qHTS Assay for Identification of Small Molecule Agonists for NFkB Signaling Pathway. (AID 624478)
# Procedure, shortened: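 NFkB-bla ME-180 cells carry a beta-lactamase reporter. They received compound plus TNF alpha at 10 pM final (its EC50) for 5 h at 37 C. Reporter activity was read as 460/530 nm emission ratio after 2 h LiveBLAzer substrate loading.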
# [26] = qHTS Assay for Identification of Small Molecule Antagonists for NFkB Signaling Pathway. (AID 624479; calls by dose curve;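 further: pathway stimulated with TNF alpha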)
smiles,measurement,setting,value
CC12CCC3C(CCC4=C(O)C(=O)CCC43C)C1CCC2=O (configuration not stated),Potency,[1],inactive
same,outcome,[2],inactive
same,outcome,[3],inactive
same,outcome,[4],inactive
same,outcome,[5],inactive
same,outcome,[6],inactive
same,Potency,[7],inactive
same,outcome,[8],inactive
same,viability change,[8],0.774%
same,outcome,[9],inactive
same,outcome,[10],inactive
same,outcome,[11],inactive
same,outcome,[12],inactive
same,outcome,[13],inactive
same,outcome,[14],inactive
same,outcome,[15],inactive
same,Potency,[16],inactive
same,outcome,[17],inactive
same,outcome,[18],inactive
same,Potency,[19],inactive
same,Potency,[20],inactive
same,outcome,[21],inactive
same,outcome,[22],inactive
same,outcome,[23],inactive
same,outcome,[24],inactive
same,outcome,[25],inactive
same,outcome,[26],inactive
